These results are taken from PubChem BioAssay (Tox21).

Structures are written as SMILES. Results filed as inconclusive are left out. A number with no mark means an inactive call. Active and inactive are the calls of the source. Unless noted, the call rests on the fitted dose curve; in most records, active means well fitted curve in the direction sought with a large enough effect in the repeat runs; inconclusive means weak or mixed curves; inactive means no such curve, though single readings can be large; an effect the other way counts as inactive or inconclusive.

A short description of assay [1]: qHTS assay to identify aromatase inhibitors - cell viability counter screen (AID 743084).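 Further: cells stimulated with testosterone during compound exposure; nearly all actives have a fitted effect of over 55% in size.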 Further: potency means the concentration at half of the fitted maximal effect. A general note: qHTS replaces the single test concentration by a dilution series.
A short description of assay [2]: qHTS assay to identify small molecule that activate the aryl hydrocarbon receptor (AhR) signaling pathway - cell viability counter screen (AID 743086). Further: series mostly up to about 70 µM; nearly all actives have a fitted effect of over 45% in size. In a few lines: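 Cytotoxicity counter screen: CellTiter-Fluor signal (30 min, 37 C) in 4000 HepG2 cells/well carrying the DRE-luciferase reporter, following 24 h compound exposure at 37 C.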
Assay [3] addresses Peroxisome proliferator-activated receptor gamma (Homo sapiens) (UniProt P37231). Kind of assay: qHTS assay to identify small molecule agonists of the peroxisome proliferator-activated receptor gamma (PPARg) signaling pathway (AID 743094; active means well fitted activation curve with a large enough effect in the signal ratio in the repeat runs, not every such curve was filed as active; the % refers to the signal ratio). In a few lines:
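Fluorescence-based beta-lactamase readout in HEK293H PPARg UAS-bla cells after 17 h compound exposure (37C) and 1 h B/G FRET substrate incubation at room temperature.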

Assay [4] shares this target. Kind of assay: qHTS assay to identify small molecule antagonists of the peroxisome proliferator-activated receptor gamma (PPARg) signaling pathway (AID 743191; calls by dose curve; further: series mostly up to about 63 µM; nearly all actives have a fitted effect of over 30% in size). Summed up: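 Beta-lactamase reporter under UAS control in HEK293H PPARg-bla cells; compound treatment 17 h at 37C. Read-out: fluorescence intensity after 1 h room-temperature incubation with LiveBLAzer B/G FRET substrate.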

A short description of assay [5]: qHTS assay to identify small molecule antagonists of the peroxisome proliferator-activated receptor gamma (PPARg) signaling pathway - cell viability counter screen (AID 743194). Further: nearly all actives have a fitted effect of over 55% in size. In a few lines: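 Viability was measured as CellTiter-Glo luminescence in GeneBLAzer PPARg UAS-bla HEK293H cells. These cells had been exposed 17 h at 37 C to compounds together with rosiglitazone at 50 nM final, with the beta-lactamase readout taken in the same wells.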

Assay [6] is described as follows: qHTS assay for small molecule agonists of the antioxidant response element (ARE) signaling pathway - cell viability counter screen (AID 743203; calls by dose curve; further: nearly all actives have a fitted effect of over 55% in size; further: potency means the concentration at half of the fitted maximal effect). In a few lines:
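Parallel cytotoxicity read-out for the ARE-bla screen: HepG2 reporter cells, 16 hrs with compounds, then CellTiter-Glo luminescence.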

Assay [7] can be described thus: qHTS assay for small molecule activators of the heat shock response signaling pathway - cell viability counter screen (AID 743209). Further: nearly all actives have a fitted effect of over 50% in size. In a few lines: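 To flag cytotoxic compounds, HSE-bla HeLa cells plated at 1500 cells/well were dosed for 5 h at 37 C, followed by the reporter FRET read and then CellTiter-Glo, with luminescence recorded 30 min after reagent addition.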

Assay [8] can be described thus: qHTS assay for small molecule agonists of the antioxidant response element (ARE) signaling pathway (AID 743202; active means well fitted activation curve with a large enough effect in the signal ratio in the repeat runs, not every such curve was filed as active; the % refers to the signal ratio). In a few lines:
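After 16 hours of compound treatment at 37 C, HepG2 cells with a stably integrated ARE-driven beta-lactamase reporter were loaded 2 hours at room temperature with LiveBLAzer B/G FRET substrate and fluorescence intensity measured.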

The nature of assay [9]: qHTS assay for small molecule activators of the heat shock response signaling pathway (AID 743210; active means well fitted activation curve with a large enough effect in the signal ratio in the repeat runs, with a control signal flat, not every such curve was filed as active; the % refers to the signal ratio; further: potency means the concentration at half of the fitted maximal effect; on activation: series mostly up to about 63 µM). Summed up: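 Compound exposure lasted 5 h at 37 C in HeLa cells carrying a heat-shock-element-driven beta-lactamase reporter. Read-out: fluorescence intensity after 2.5 h room-temperature loading with LiveBLAzer B/G FRET substrate.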
Assay [10] has as its target Aryl hydrocarbon receptor (Homo sapiens) (UniProt P35869). Nature of the assay: qHTS assay to identify small molecule that activate the aryl hydrocarbon receptor (AhR) signaling pathway (AID 743085). Further: nearly all actives have a fitted effect of over 15% in size. Further: potency means the concentration at half of the fitted maximal effect.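 On activation: HG2L7.5c1 human HepG2 liver cells with stably integrated DRE-driven firefly reporter; series mostly up to about 70 µM.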 In a few lines:
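Steps: seed HepG2-AhR-luc cells; allow 5 h at 37C; pin-transfer test compound or vehicle; incubate 24 h at 37C; add viability dye (30 min, 37C) and read fluorescence; add luciferase substrate (30 min, RT) and read luminescence.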
On the % scale 0 is the no-effect control and ±100 the full control effect.

Sequence of Peroxisome proliferator-activated receptor gamma (Homo sapiens) (P37231 whole entry, looked up): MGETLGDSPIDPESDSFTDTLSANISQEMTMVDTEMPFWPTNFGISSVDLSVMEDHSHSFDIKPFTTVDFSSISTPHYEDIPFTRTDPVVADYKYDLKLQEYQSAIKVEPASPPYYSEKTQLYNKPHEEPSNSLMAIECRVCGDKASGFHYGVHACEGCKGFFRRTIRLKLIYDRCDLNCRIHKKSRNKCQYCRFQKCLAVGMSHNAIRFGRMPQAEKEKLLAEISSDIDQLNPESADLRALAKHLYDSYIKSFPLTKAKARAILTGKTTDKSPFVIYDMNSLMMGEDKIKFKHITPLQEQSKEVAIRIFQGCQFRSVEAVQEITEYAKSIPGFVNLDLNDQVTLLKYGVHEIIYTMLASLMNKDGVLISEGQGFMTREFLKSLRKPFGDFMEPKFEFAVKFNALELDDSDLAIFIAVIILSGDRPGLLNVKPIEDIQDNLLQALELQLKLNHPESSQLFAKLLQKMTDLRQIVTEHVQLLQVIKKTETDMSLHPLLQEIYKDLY
Sequence of Aryl hydrocarbon receptor (Homo sapiens) (P35869 whole entry, looked up): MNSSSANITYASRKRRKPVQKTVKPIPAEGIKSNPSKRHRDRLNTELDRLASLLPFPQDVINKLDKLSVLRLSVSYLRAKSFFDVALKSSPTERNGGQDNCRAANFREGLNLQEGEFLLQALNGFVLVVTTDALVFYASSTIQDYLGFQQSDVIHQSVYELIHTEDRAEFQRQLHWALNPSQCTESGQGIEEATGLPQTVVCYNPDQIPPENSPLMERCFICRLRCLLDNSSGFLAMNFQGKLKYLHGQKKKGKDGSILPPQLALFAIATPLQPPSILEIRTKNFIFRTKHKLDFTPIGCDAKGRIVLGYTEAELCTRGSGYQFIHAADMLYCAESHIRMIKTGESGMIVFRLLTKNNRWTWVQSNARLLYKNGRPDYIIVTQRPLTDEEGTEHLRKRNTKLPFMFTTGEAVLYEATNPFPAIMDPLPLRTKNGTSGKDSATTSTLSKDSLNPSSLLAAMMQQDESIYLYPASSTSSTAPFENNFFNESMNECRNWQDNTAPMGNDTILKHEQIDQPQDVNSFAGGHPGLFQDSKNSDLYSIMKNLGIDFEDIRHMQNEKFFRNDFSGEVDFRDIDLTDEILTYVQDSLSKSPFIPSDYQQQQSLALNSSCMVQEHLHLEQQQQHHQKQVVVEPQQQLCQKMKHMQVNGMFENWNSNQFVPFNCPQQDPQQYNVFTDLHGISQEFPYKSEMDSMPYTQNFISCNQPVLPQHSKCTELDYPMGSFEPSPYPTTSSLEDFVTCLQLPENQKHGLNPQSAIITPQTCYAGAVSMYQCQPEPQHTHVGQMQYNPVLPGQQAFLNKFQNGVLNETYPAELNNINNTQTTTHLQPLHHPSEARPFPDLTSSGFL

Take `CC(C)Nc1nc(N)nc(Cl)n1`: the Potency result in assay [1], in assay [3], in [4], in assay [5] and in assay [6] was “inactive” in each case. Also, the molecule was classed as inactive in assay [2] and in [7].
With `CNCCC(Oc1ccccc1OC)c1ccccc1` (stereo not given), the Potency entry in assay [1], in assay [3], in [4], in [8], in [6] and in [9] was “inactive” in each case. Further, the molecule was called inactive in [2] and in [7].
As for `CN1CCN(C2=Nc3cc(F)ccc3Cc3ccccc32)CC1`, the Potency entry in assay [1], in assay [10], in assay [3], in assay [5], in assay [6] and in assay [9] was “inactive” each time. The call in [7] was inactive.
With `CC1CN(c2ccccc2)NC1=O` (stereo not given), the Potency result in [1], in assay [4], in assay [6] and in [9] was “inactive” throughout. Also, the result in [2] and in [7] was inactive.
For the molecule `O=C1CCN(c2ccccc2)N1`, the Potency entry in assay [1], in assay [5], in [8] and in assay [6] was “inactive” each time. Moreover, the molecule was classed as inactive in assay [2] and in assay [7].
`CCOc1ccccc1N`: the Potency entry in [1], in assay [3], in [4], in assay [5], in assay [8] and in [6] was “inactive” in each case. Also, the molecule was called inactive in assay [2].
For `O=C(O[C@@H](C(=O)O)[C@@H](OC(=O)c1ccccc1)C(=O)O)c1ccccc1`, the Potency entry in assay [1], in assay [3], in [8], in [6] and in assay [9] was “inactive” throughout. For the same molecule, the outcome in [2] and in assay [7] was inactive.
In the case of `OC[C@H]1O[C@@H](O[C@H]2[C@H](O)[C@@H](O)[C@H](O)O[C@@H]2CO)[C@H](O)[C@@H](O)[C@H]1O`, the Potency entry in assay [1], in assay [5], in assay [8], in [6] and in assay [9] was “inactive” each time. Further, the molecule was called inactive in assay [2] and in assay [7].
Turning to `Cc1cc(S(=O)(=O)O)c(N)cc1Cl`, the Potency entry in assay [1], in assay [3], in [4], in [6] and in assay [9] was “inactive” in each case. Moreover, the molecule was called inactive in [2] and in assay [7].
For `O=C1CCCc2ccccc21`, the Potency entry in [1], in assay [3], in assay [5], in [6] and in assay [9] was “inactive” in each case. For the same molecule, the call in [2] and in [7] was inactive.
In the case of `CC(=O)Oc1cc(C(C)C)c(OCCN(C)C)cc1C`, the Potency entry in assay [1], in [10], in assay [6] and in assay [9] was “inactive” in each case. In addition, the call in assay [2] and in assay [7] was inactive.
Take `CCN(CCCc1ccccc1)CCCc1ccccc1`: the Potency result in [1], in assay [3], in assay [6] and in assay [9] was “inactive” each time. In addition, the outcome in [2] and in assay [7] was inactive.
Regarding `O=C(Cl)c1cccc([N+](=O)[O-])c1`, the Potency entry in [1], in [4], in [5], in assay [8] and in assay [6] was “inactive” each time. The result in [2] and in assay [7] was inactive.
For `Cn1cnc2c(F)c(Nc3ccc(Br)cc3Cl)c(C(=O)NOCCO)cc21`, the Potency result in [1], in [3], in assay [5], in assay [6] and in [9] was “inactive” each time. Besides, the outcome in [2] and in assay [7] was inactive.
As for `CN1CCN(c2c(F)cc3c(=O)c(C(=O)O)cn4c3c2SCC4)CC1`, the Potency entry in assay [1], in assay [3], in assay [8] and in assay [6] was “inactive” in each case. Moreover, the call in [2] and in assay [7] was inactive.
For the molecule `FC(F)(F)c1ccccc1`, the Potency result in assay [1], in [4], in [5], in assay [6] and in [9] was “inactive” throughout. For the same molecule, in assay [2], the result was inactive.
As for `Cc1c(N)cccc1N`, the Potency entry in assay [1], in assay [5], in [6] and in [9] was “inactive” each time. Also, the molecule was called inactive in assay [2] and in assay [7].
As to `Cc1ccc(C)c(N)c1`, the Potency entry in assay [1], in [3], in [5] and in assay [6] was “inactive” throughout. Further, the call in assay [2] was inactive.
`CCN(O)CC`: the Potency entry in [1], in assay [3], in [5], in assay [8], in assay [6] and in [9] was “inactive” throughout. Further, the outcome in [2] and in assay [7] was inactive.
As to `CCCCNc1ccc(C(=O)OCCN(CC)CC)cc1`, the Potency result in assay [1], in [3], in assay [4], in assay [5], in [6] and in [9] was “inactive” each time. The outcome in assay [2] and in [7] was inactive.
As to `OCC(CBr)(CBr)CBr`, the Potency result in [1], in assay [3], in assay [6] and in assay [9] was “inactive” in each case. Also, the molecule was called inactive in assay [2] and in assay [7].
As to `CN(CCCN1c2ccccc2CCc2ccccc21)CC(=O)c1ccc(Cl)cc1`, the Potency result in assay [1], in [5] and in [6] was “inactive” in each case. For the same molecule, the Potency in assay [10] is 29.8 µM (active).
Take `CCCCNC(=S)NCCCC`: the Potency result in [1], in assay [10], in assay [5] and in assay [6] was “inactive” each time. Also, the result in assay [7] was inactive. In addition, in [9], the Potency is 23.6 µM (active).
Consider `NC(Cc1ccc(F)cc1)C(=O)O` (stereo not given), for which the activity change, negative = cytotoxicity in [1] was -2.35% [at 8.47 µM]; in assay [5], -1.09% [at 5.95 µM]. Moreover, the values for the viability change, negative = cytotoxic in assay [2] and in assay [6] were 2.78% [at 8.47 µM] and -1.52% [at 8.36 µM], respectively. Besides, the ratio activity, negative = inhibition in assay [4] is 6.5% [at 5.95 µM]. The activation in assay [8] is -7.28% [at 8.36 µM].
For the molecule `NC1=NCC2c3ccccc3Cc3ccccc3N12` (stereo not given), the Potency result in [1], in [10], in [6] and in assay [9] was “inactive” in each case. The molecule was classed as inactive in [2] and in assay [7].
For `CN1CCC[C@@H]1Cc1c[nH]c2ccc(CCS(=O)(=O)c3ccccc3)cc12`, the Potency entry in assay [1], in [10], in [5], in assay [8], in assay [6] and in [9] was “inactive” throughout. The call in assay [7] was inactive.
`NC(=O)Cc1cccc(C(=O)c2ccccc2)c1N`: the Potency result in assay [1], in [3], in [4], in assay [5], in assay [6] and in [9] was “inactive” in each case. The molecule was classed as inactive in assay [2] and in assay [7].
As for `CCCOCCC`, the Potency result in assay [1], in [3], in [5], in assay [6] and in [9] was “inactive” each time. Also, the result in assay [2] and in [7] was inactive.
On to `CCOC(=O)COc1ccc2c(c1)CC(NCC(O)c1cccc(Cl)c1)CC2` (stereo not given), for which the Potency in assay [1] is 21.9 µM (active); in [6] it was 48.9 µM (active). The Potency result in [10] and in assay [4] was “inactive” each time.
As for `CN1[C@@H]2CC[C@H]1CC(OC(=O)c1c[nH]c3ccccc13)C2` (stereo not given in full), the Potency entry in [1], in assay [10], in assay [3], in [8] and in assay [6] was “inactive” each time. Besides, the call in assay [7] was inactive.
With `Nc1ccc(Oc2ccc(N)c(N)c2)cc1`, the Potency result in assay [1], in assay [3] and in assay [6] was “inactive” in each case. Also, in assay [10], the Potency was 1.54 µM (active). The molecule was called inactive in assay [7].
In the case of `COC(=O)c1ccc2cc(C(=O)OC)ccc2c1`, the Potency result in [1], in assay [3], in assay [4], in [5], in assay [8] and in assay [6] was “inactive” each time. Moreover, the molecule was classed as inactive in assay [2] and in assay [7].
In the case of `CCOC(=O)[C@H](CCc1ccccc1)N[C@@H](C)C(=O)N1Cc2cc(OC)c(OC)cc2C[C@H]1C(=O)O`, the Potency result in assay [1], in assay [6] and in [9] was “inactive” throughout. Besides, in assay [10], the Potency is 9.44 µM (active). In addition, the result in [2] and in [7] was inactive.
`Cc1nc(-c2ccccn2)ncc1C(=O)Nn1cc(C)c2cc(F)ccc21`: the Potency entry in assay [1], in assay [5], in assay [6] and in assay [9] was “inactive” each time. Also, the result in assay [2] and in [7] was inactive.
In the case of `NNS(=O)(=O)c1ccc(Oc2ccc(S(=O)(=O)NN)cc2)cc1`, the Potency entry in assay [1], in assay [3], in assay [5], in [8], in assay [6] and in assay [9] was “inactive” in each case. For the same molecule, the call in assay [2] and in assay [7] was inactive.
As to `CN(C)C(=O)NC1(c2ccccc2)CCN(CCC[C@]2(c3ccc(Cl)c(Cl)c3)CCCN(C(=O)c3ccccc3)C2)CC1`, the results for the Potency in [1] and in assay [6] were 6.51 µM (active) and 14.6 µM (active), respectively. Further, the Potency entry in assay [10], in assay [5] and in assay [9] was “inactive” each time. Also, the call in [7] was inactive.
For `O=[N+]([O-])c1nccn1CO[C@@H](CO)[C@H](O)CO`, the Potency result in assay [1], in assay [10], in [3], in assay [4], in [5] and in [6] was “inactive” in each case. Besides, in [9], the Potency result was “inactive”.
